# Measured values reported in PubChem BioAssay.
# Several values for one entry are separate records, joined by “and”; a condition that tells them apart may be missing. Identical values can stand only once. Inconclusive results are not listed. Activity calls are given as the source filed them. Unless noted, no rule for the calls is given here.
# Assays:
# [1] = reducers of polyQ inclusions in PC12 cells, cell-based, NGF-treated PC12, GFPQ80 (AID 1614); conditions: PC12 NGF-treated GFP-polyQ80 inclusion reduction;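 also: lower means fewer inclusions and 0 means no inclusions at all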
# [2] = hESC survival regulators, cell-based (AID 493140); conditions: human embryonic stem cell survival screen; stronger effect = higher value;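 also: cells exposed to compounds for four days before counting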
# [3] = tested on: Hepatitis C virus NS3 helicase; assay: HCV NS3 helicase inhibitors, primary screen, biochemical, fluorescence polarization, LOPAC1280 library (AID 687035; in the data active = inhibition above about 37%); conditions: Purified HCV NS3 helicase, Cy5-dT15 ssDNA binding fluorescence polarization; stronger effect = higher value; concentration not given here
# [4] = Cy5 fluorescence quenching or enhancement artefacts, artefact control for HCV NS3 helicase inhibitor project, biochemical, LOPAC1280 (AID 687037); conditions: Cy5-DNA-NS3h complex fluorescence interference counterscreen
# [5] = growth inhibition of DIPG glioma cells, dose response, cell-based, SU-DIPG-XVII, MIPE5.0, CellTiter-Glo, qHTS (AID 1347060; cut-off not given, nearly all actives have AC50 up to about 26 µM;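 as to AC50: cells exposed to compound for 48 hours before viability readout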); conditions: SU-DIPG-XVII viability, CellTiter-Glo ATP luminescence
# [6] = growth inhibition of DIPG glioma cells, dose response, cell-based, SU-DIPG-XIII, MIPE4.0, CellTiter-Glo, qHTS (AID 1347061; cut-off not given, nearly all actives have AC50 up to about 37 µM;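 also: cells exposed to compound for 48 hours before readout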); conditions: SU-DIPG-XIII viability, CellTiter-Glo ATP luminescence
# [7] = growth inhibition of DIPG glioma cells, dose response, cell-based, JHH-DIPG-1, MIPE4.0, CellTiter-Glo, qHTS (AID 1347062; cut-off not given, nearly all actives have AC50 up to about 27 µM); conditions: JHH-DIPG-1 viability, CellTiter-Glo ATP luminescence
# [8] = growth inhibition of DIPG glioma cells, dose response, cell-based, SU-DIPG-IV, MIPE4.0, CellTiter-Glo, qHTS (AID 1347063; cut-off not given, nearly all actives have AC50 up to about 30 µM;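 also: compound exposure lasted 48 hours before the viability readout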); conditions: SU-DIPG-IV viability, CellTiter-Glo ATP luminescence
# [9] = viability loss in pontine glioma line – cell-based, SU-DIPG-XXV, MIPE5.0, CellTiter-Glo, qHTS, dose response (AID 1347065; cut-off not given, nearly all actives have AC50 up to about 26 µM;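 also: cells exposed to compound for 48 hours before ATP readout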); conditions: CellTiter-Glo ATP luminescence
# [10] = SU-DIPG-VI glioma cell viability, MIPE4.0 library, CellTiter-Glo luminescence, qHTS (AID 1347066; cut-off not given, nearly all actives have AC50 up to about 30 µM;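 also: cells exposed to compound for 48 hours before readout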); conditions: CellTiter-Glo ATP luminescence
# [11] = JHH-DIPG-1 glioma cell viability, MIPE5.0 library, CellTiter-Glo luminescence, qHTS (AID 1347067; cut-off not given, nearly all actives have AC50 up to about 26 µM;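 also: cells exposed to compound for 48 hours before readout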); conditions: JHH-DIPG-1 glioma viability, CellTiter-Glo ATP luminescence
# [12] = SU-DIPG-XXV glioma cell viability, MIPE5.0 library, qHTS (AID 1347068; cut-off not given, nearly all actives have IC50 up to about 30 µM)
# [13] = phospholipid biosynthesis inhibitors in animal cells, primary screen, cell-based, LOPAC library, screen 4 (AID 1347384); conditions: phospholipid biosynthesis inhibition screen, at 10 µM
# [14] = HDN33 neuroblastoma growth inhibition, cell-based, chromothripsis tumors, cisplatin or BGB combos (AID 1671450; in the data active = inhibition above about 80%;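 also: cells exposed to compound for four days; 0% = vehicle DMSO and 100% = cell killing by high DMSO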); conditions: HDN33 neuroblastoma cells, stronger effect = higher value
# [15] = LFS_MB_1R medulloblastoma cell growth inhibition, synergistic combos for chromothripsis tumors, cisplatin or BGB combos (AID 1671452; in the data active = inhibition above about 80%;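 also: cells exposed for 96 hours before readout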); conditions: LFS_MB_1R medulloblastoma cells, stronger effect = higher value
# [16] = HTB85 osteosarcoma cell growth inhibition, synergistic combos for chromothripsis tumors, BGB or cisplatin IC20 combos (AID 1671453; in the data active = inhibition above about 80%;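 also: cells exposed for 96 hours before readout; 0% = vehicle DMSO and 100% = high DMSO killing control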); conditions: HTB85 osteosarcoma cells, drug combinations, stronger effect = higher value
# [17] = MDA-MB-436 breast carcinoma cell growth inhibition, synergistic combos for chromothripsis tumors, BGB or cisplatin combos (AID 1671458); conditions: MDA-MB-436 breast carcinoma growth inhibition, drug combinations, stronger effect = higher value;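 also: cells exposed for 96 hours; 0% = vehicle DMSO and 100% = killing by high DMSO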
# [18] = growth inhibition of BT084 medulloblastoma cells, cell-based, ICGC_MB145, cisplatin and BGB IC40 combos (AID 1671461; in the data active = inhibition above about 80%;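 also: cells exposed to drugs for 96 hours; 0% = vehicle DMSO and 100% = high DMSO full killing control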); conditions: drug combinations, stronger effect = higher value
# [19] = growth inhibition of RCMB18 medulloblastoma cells, cell-based, cisplatin and BGB IC40 combos (AID 1671462; in the data active = inhibition above about 80%;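 also: cells exposed to compound for four days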); conditions: stronger effect = higher value
# [20] = growth inhibition of CRL1545 osteosarcoma cells, cell-based, cisplatin and BGB IC20 combos (AID 1671464; in the data active = inhibition above about 80%;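 also: cells exposed to compound for 96 hours before readout; 0% = vehicle DMSO and 100% = high DMSO killing control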); conditions: stronger effect = higher value
# [21] = measured here: with BGB IC20 combination, at 0.5 µM
# [22] = measured here: with cisplatin IC20 combination, at 0.5 µM
# [23] = measured here: combination with cisplatin, at 0.5 µM
structure (smiles),measurement,setting,value
NNCCc1ccccc1,inclusion score,[1],2
same,survival,[2],9.5 (inactive)
same,inhibition,[3],-1% (inactive)
same,fluorescence ratio (interference),[4],0.9 (inactive)
same,outcome,[5],inactive
same,AC50,[6],9.35 µM (active)
same,outcome,[7],inactive
same,AC50,[8],13.2 µM (active)
same,outcome,[9],inactive
same,outcome,[10],inactive
same,outcome,[11],inactive
same,outcome,[12],inactive
same,outcome,[13],inactive
N[C@@H](Cc1cc(I)c(Oc2cc(I)c(O)c(I)c2)c(I)c1)C(=O)O,outcome,[5],inactive
same,outcome,[6],inactive
same,outcome,[7],inactive
same,outcome,[9],inactive
same,outcome,[11],inactive
same,outcome,[12],inactive
CC1=C(/C=C/C(C)=C/C=C/C(C)=C/C(=O)O)C(C)(C)CCC1,survival,[2],12.6 (inactive) and 136 (inactive)
same,inhibition,[3],-1% (inactive)
same,fluorescence ratio (interference),[4],0.9 (inactive)
same,outcome,[7],inactive
same,outcome,[11],inactive
same,outcome,[12],inactive
same,outcome,[13],inactive
CCOC(=O)C1=C(C)NC(C)=C(C(=O)OC)C1c1cccc([N+](=O)[O-])c1 (stereo not drawn),survival,[2],5.33 (inactive)
same,inhibition,[3],-2% (inactive)
same,fluorescence ratio (interference),[4],0.9 (inactive)
same,outcome,[13],inactive
NS(=O)(=O)c1cc2c(cc1C(F)(F)F)NC(Cc1ccccc1)NS2(=O)=O (stereo not drawn),inclusion score,[1],2
same,survival,[2],3.67 (inactive)
CCc1nc(N)nc(N)c1-c1ccc(Cl)cc1,survival,[2],16.9 (inactive)
same,AC50,[5],3.72 µM (active)
same,outcome,[6],inactive
same,outcome,[8],inactive
same,outcome,[10],inactive
same,outcome,[11],inactive
same,outcome,[12],inactive
CO[C@@]1(NC(=O)Cc2cccs2)C(=O)N2C(C(=O)O)=C(COC(N)=O)CS[C@@H]21,inclusion score,[1],2
same,survival,[2],2.08 (inactive)
NC(=O)N1c2ccccc2CC(=O)c2ccccc21,outcome,[6],inactive
same,outcome,[7],inactive
same,outcome,[8],inactive
same,outcome,[10],inactive
COC1=CC(=O)C[C@@H](C)[C@]12Oc1c(Cl)c(OC)cc(OC)c1C2=O,inclusion score,[1],2
CN(C)CCc1c[nH]c2ccc(C[C@H]3COC(=O)N3)cc12,outcome,[6],inactive
same,outcome,[7],inactive
same,outcome,[8],inactive
same,outcome,[10],inactive
Cc1ccccc1C(OCCN(C)C)c1ccccc1 (stereo not drawn),inclusion score,[1],2
same,survival,[2],11.9 (inactive)
same,inhibition,[3],-2% (inactive)
same,fluorescence ratio (interference),[4],0.9 (inactive)
same,outcome,[6],inactive
same,outcome,[7],inactive
same,outcome,[8],inactive
same,outcome,[10],inactive
same,outcome,[13],inactive
CN(CCOc1ccc(CC2SC(=O)NC2=O)cc1)c1ccccn1 (stereo not drawn),outcome,[5],inactive
same,outcome,[7],inactive
same,outcome,[8],inactive
same,outcome,[9],inactive
same,outcome,[10],inactive
same,outcome,[11],inactive
same,outcome,[12],inactive
CCc1cccc2c3c([nH]c12)C(CC)(CC(=O)O)OCC3 (stereo not drawn),inclusion score,[1],2
same,survival,[2],14.8 (inactive)
same,inhibition,[3],-3% (inactive)
same,fluorescence ratio (interference),[4],1 (inactive)
same,outcome,[6],inactive
same,outcome,[7],inactive
same,outcome,[8],inactive
same,outcome,[10],inactive
same,outcome,[13],inactive
N[C@@H](C(=O)N[C@@H]1C(=O)N2C(C(=O)O)=C(Cl)CS[C@H]12)c1ccccc1,survival,[2],9 (inactive) and 6.75 (inactive)
same,outcome,[6],inactive
same,outcome,[7],inactive
same,outcome,[8],inactive
COc1cc2nc(N(C)CCCNC(=O)C3CCCO3)nc(N)c2cc1OC (stereo not drawn),survival,[2],6.42 (inactive)
same,inhibition,[3],-3% (inactive)
same,fluorescence ratio (interference),[4],1 (inactive)
same,outcome,[6],inactive
same,outcome,[7],inactive
same,outcome,[10],inactive
same,outcome,[13],inactive
O=C1C(CCS(=O)c2ccccc2)C(=O)N(c2ccccc2)N1c1ccccc1 (stereo not drawn),inclusion score,[1],1.5
same,survival,[2],40.2 (inactive)
Cc1cn([C@H]2C[C@H](N=[N+]=[N-])[C@@H](CO)O2)c(=O)[nH]c1=O,inclusion score,[1],2
same,outcome,[8],inactive
same,outcome,[10],inactive
COC(=O)Nc1nc2ccc(C(=O)c3ccccc3)cc2[nH]1,survival,[2],1 (inactive)
same,AC50,[5],0.0934 µM (active)
same,AC50,[6],18.7 µM (active)
same,AC50,[9],0.332 µM (active)
same,outcome,[10],inactive
same,AC50,[11],0.468 µM (active)
CCCCCCNC(=O)n1cc(F)c(=O)[nH]c1=O,outcome,[5],inactive
same,outcome,[7],inactive
same,outcome,[10],inactive
same,outcome,[11],inactive
same,outcome,[13],inactive
same,inhibition,"[14]; BGB combo, at 5 µM",41.9% and 91.3%
same,inhibition,[14]; at 0.5 µM,-22% (inactive) and -3.86% (inactive)
same,inhibition,"[14]; cisplatin combo, at 5 µM",46.1% and 36.7%
same,inhibition,[14]; [21],-20.7% and 5.65%
same,inhibition,[14]; [22],-11.9% and -1.01%
same,inhibition,"[14]; single agent, at 5 µM",90.7% and 52%
same,inhibition,[15]; at 0.5 µM,-10.6% (inactive) and -21.3% (inactive)
same,inhibition,"[15]; measured here: combination with BGB IC40, at 0.05 µM",-28.1% and 5.33%
same,inhibition,[15]; [23],-15.3% and -53.6%
same,inhibition,"[15]; measured here: combination with cisplatin, at 5 µM",-40% and -9.49%
same,inhibition,[16]; at 0.5 µM,-3.88% (inactive) and -24.5% (inactive)
same,inhibition,"[16]; measured here: with BGB IC20, at 0.5 µM",-6.6% and -67.2%
same,inhibition,"[16]; measured here: with BGB IC20, at 5 µM",21% and 3.85%
same,inhibition,"[16]; measured here: with cisplatin IC20, at 0.5 µM",-9.7% and -6.78%
same,inhibition,"[16]; measured here: with cisplatin IC20, at 5 µM",9.85% and 21%
same,inhibition,"[16]; single agent, at 5 µM",31.6% and 31.5%
same,inhibition,[17]; at 0.5 µM,-3.42% (inactive) and -19.4% (inactive)
same,inhibition,"[17]; measured here: BGB combination, at 0.5 µM",-7.14% and -19.3%
same,inhibition,"[17]; measured here: BGB combination, at 5 µM",9.33% and -1.4%
same,inhibition,"[17]; measured here: cisplatin combination, at 0.5 µM",-19.1% and -44.2%
same,inhibition,"[17]; measured here: cisplatin combination, at 5 µM",33.3% and 25.8%
same,inhibition,[18]; at 0.5 µM,-1.98% (inactive) and -19.4% (inactive)
same,inhibition,"[18]; cisplatin combination, at 0.5 µM",-28.3% and -28.4%
same,inhibition,"[18]; cisplatin combination, at 5 µM",-14.4% and -69.9%
same,inhibition,"[18]; measured here: BGB IC40 combination 0.05 uM, at 0.05 µM",-34% and -12%
same,inhibition,"[18]; single agent, at 5 µM",6.42% and -7.55%
same,inhibition,[19]; at 0.5 µM,-8.71% (inactive) and -17.6% (inactive)
same,inhibition,"[19]; cisplatin combo, at 5 µM",-32.4% and 29.2%
same,inhibition,"[19]; measured here: BGB IC40 combination, at 0.05 µM",-13.3% and -15%
same,inhibition,[19]; [23],-7.21% and -15.6%
same,inhibition,"[19]; single agent, at 5 µM",54.2% and -12.5%
same,inhibition,[20]; at 0.5 µM,-38.9% (inactive) and -6.62% (inactive)
same,inhibition,[20]; [21],-31.2% and -14.7%
same,inhibition,[20]; [22],-45.1% and -2.6%
same,inhibition,"[20]; single agent, at 0.05 µM",-9.97% and 20.9%
same,inhibition,"[20]; single agent, at 5 µM",-10.7% and 10.5%
